In test [1] the target is Alpha-galactosidase A (Homo sapiens) (UniProt P06280). Put plainly: Counterscreen for Glucocerebrosidase Inhibitors: qHTS Assay for Human alpha-Galactosidase at pH 4.5 (AID 992). A digest of the protocol: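 Citrate buffer pH 4.5, Tween-20 0.005%. Enzyme 2 nM, substrate 80 uM, 20 min RT. Stop pH 10. Fluorescence Ex 365/Em 440. AC50 by Hill fit.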
On the technique in general: A counterscreen serves to expose hits that act by an unwanted route or on another target.

Test [2] has as its target alpha-glucosidase (Oryza sativa, rice) (UniProt Q653V4). In words: Counterscreen for Glucocerebrosidase Inhibitors: qHTS Assay for Rice alpha-Glucosidase at pH 5.0 (AID 997). A digest of the protocol: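 Endpoint fluorogenic assay at pH 5.0: compounds (0.7 nM to 77 uM) titrated against 4 nM rice enzyme and 400 uM 4-MU-alpha-glucoside for 20 min at room temperature; NaOH/glycine stop, read ex 365/em 440 nm, Hill-fitted AC50.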

The target of test [3] is Alpha-galactosidase (Coffea arabica) (UniProt Q42656). Put plainly: Counterscreen for Glucocerebrosidase Inhibitors: qHTS Assay for Coffee Bean alpha-Galactosidase at pH 5.9 (AID 998). A digest of the protocol:
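In 50 mM citric acid pH 5.9 with 0.005% Tween-20, coffee bean enzyme hydrolyses 80 uM 4-MU alpha-D-galactopyranoside over 20 min at RT. Activity is normalized to controls; AC50 comes from Hill-modelled concentration-response data.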

The nature of test [4]: Validation of Assay for Modulators of Lamin A Splicing (AID 1459; active = well fitted curve in the direction sought with a large enough effect in the signal ratio; the % refers to the signal ratio;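 note: cells exposed to compound for two days before reading; ratio rise marks activators and ratio drop marks inhibitors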). Put shortly:
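S3 HeLa stably expressing lamin A-EGFP splicing minigene and DsRed2, 600 cells/well in Opti-MEM with 2% FBS, treated 48 h at 37C; laser-scanning cytometry gives GFP/RFP total intensity ratio; ancitabine positive control, 0.5% DMSO vehicle.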

The nature of test [5]: Cell Viability - LYMP2-020 (AID 986).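 Note: cells exposed to compound for 24 h at 37 °C; nearly all actives have a fitted effect of over 55% in size.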 Note: potency is the fitted concentration of half-maximal effect. Put shortly:
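Cells at 2500 per well receive a 24 hr compound exposure at 37 C. Viability is measured as ATP-dependent luciferase luminescence, with AC50 modeled from qHTS concentration-response curves.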

Test [6] can be described thus: Cell Viability - LYMP2-022 (AID 987). Note: nearly all actives have a fitted effect of over 55% in size. Note: potency is the fitted concentration of half-maximal effect. A digest of the protocol: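 In this qHTS cytotoxicity screen, compound titrations were incubated 24 hr at 37 C with human lymphoblastoid cells in complete medium. Luciferase-based ATP luminescence provided the viability signal.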
Test [7] is described as follows: Cell Viability - LYMP2-024 (AID 988). Note: nearly all actives have a fitted effect of over 60% in size. Note: potency is the fitted concentration of half-maximal effect. A digest of the protocol:
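Cells at 2500 per well received compound for 24 hr after a 5 hr settling period. Viability was scored by CellTiter-Glo luminescence, with AC50 from Hill fits.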

Test [8] in a line: Cell Viability - LYMP2-026 (AID 989).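 Note: cells exposed to compound for 24 h at 37 °C; nearly all actives have a fitted effect of over 50% in size.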 Put shortly:
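Acute toxicity screen in complete culture medium, with 24 hr compound exposure at 37 C. Viability read as cellular ATP via luciferase reaction, with tetraoctylammonium bromide (6.4pM to 92 uM) as positive control.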

Test [9] is described as follows: Cell Viability - LYMP1-002 - Assay at 24 hr (AID 993). Note: potency is the fitted concentration of half-maximal effect. A digest of the protocol:
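Viability was judged from intracellular ATP using a luciferase read-out, following a 24-hour compound incubation at 37 C of lymphoblastoid cells seeded at 2500 per well. Concentration-response data were fitted to the Hill equation for AC50.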

Test [10] in a line: Cell Viability - LYMP1-002 - Assay at 40 hr (AID 994). Note: nearly all actives have a fitted effect of over 60% in size. Note: potency is the fitted concentration of half-maximal effect. A digest of the protocol:
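Concentration-dependent ATP loss after 40 hr treatment at 37 C defined toxicity; AC50 values were obtained by fitting the standard Hill equation.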

Values joined by “and” are separate entries in the source; they are usually repeats but may differ in a detail not shown here. Equal values may be shown once. Inconclusive results are not listed. Active and inactive are the calls of the source. Unless noted, calls come from the whole dose curve; as a rule, active = well fitted curve in the direction sought with a large enough effect; inconclusive = small, poorly fitted or top-dose-only effect, or another doubt; inactive = no such curve, though single readings can be large; an effect the other way counts as inactive or inconclusive.

This is an account of results in PubChem BioAssay (NCATS).

Sequence of Alpha-galactosidase A (Homo sapiens) (P06280 whole entry, looked up): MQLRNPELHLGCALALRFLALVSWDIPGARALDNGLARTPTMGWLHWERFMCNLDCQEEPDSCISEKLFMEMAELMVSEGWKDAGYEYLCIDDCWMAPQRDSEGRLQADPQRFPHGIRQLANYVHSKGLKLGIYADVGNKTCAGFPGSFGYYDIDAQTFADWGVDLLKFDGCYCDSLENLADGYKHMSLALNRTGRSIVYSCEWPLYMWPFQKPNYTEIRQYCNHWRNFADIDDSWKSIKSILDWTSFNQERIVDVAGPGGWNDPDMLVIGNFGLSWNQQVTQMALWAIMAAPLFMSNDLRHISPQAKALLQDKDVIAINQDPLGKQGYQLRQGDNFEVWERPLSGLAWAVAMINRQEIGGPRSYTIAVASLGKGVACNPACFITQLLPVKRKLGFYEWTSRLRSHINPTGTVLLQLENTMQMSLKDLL
Sequence of Alpha-galactosidase (Coffea arabica) (Q42656 whole entry, looked up): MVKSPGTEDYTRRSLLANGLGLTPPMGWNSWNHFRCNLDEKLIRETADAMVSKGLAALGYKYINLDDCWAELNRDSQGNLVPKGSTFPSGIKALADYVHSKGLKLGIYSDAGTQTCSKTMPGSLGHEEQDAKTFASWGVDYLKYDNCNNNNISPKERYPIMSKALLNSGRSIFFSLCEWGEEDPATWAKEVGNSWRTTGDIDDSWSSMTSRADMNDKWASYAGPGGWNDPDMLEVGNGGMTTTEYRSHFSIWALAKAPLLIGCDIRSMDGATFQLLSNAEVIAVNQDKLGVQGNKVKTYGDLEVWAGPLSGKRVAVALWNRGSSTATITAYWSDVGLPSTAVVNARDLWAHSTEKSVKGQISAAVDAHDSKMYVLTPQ

For `Fc1ccc(C(OCCN2CCN(CCCc3ccccc3)CC2)c2ccc(F)cc2)cc1`, the outcome in [1], in [2] and in [3] was inactive.
In the case of `CC(=O)[C@H]1CC[C@H]2[C@@H]3CC[C@H]4C[C@H](O)CC[C@]4(C)[C@H]3C(=O)C[C@]12C`, the outcome in test [1], in test [2] and in [4] was inactive.
In the case of `N#CC(C#N)=Cc1ccc(O)c(O)c1`, the compound was called inactive in test [1], in test [2] and in test [3].
Consider `O=C1NCN(c2ccccc2)C12CCN(CC1COc3ccccc3O1)CC2` (stereo unspecified), for which the compound was called inactive in test [4].
Take `NN=C(N)N`: the outcome in [1], in test [2] and in test [3] was inactive.
In the case of `NCC1(CC(=O)O)CCCCC1`, the result in test [1] and in test [2] was inactive.
Regarding `CNCC(O)c1ccc(O)cc1` (stereo unspecified), the Potency entry in test [5], in test [6], in test [7], in test [9] and in test [10] was “inactive” in each case. For the same compound, the compound was classed as inactive in test [8], in test [1] and in test [2].
Consider `N[C@@H]1C[C@H]1c1ccccc1`, for which the compound was called inactive in [1], in [2] and in test [3].
With `c1ccc(C2CC2)c(OCC2=NCCN2)c1`, the call in test [1], in test [2] and in [3] was inactive.
`Oc1ccccc1-c1ccccc1`: the Potency result in [5], in [6], in test [7], in test [9] and in test [10] was “inactive” in each case. In addition, the call in test [8] was inactive.
As to `COc1ccccc1N1CCNCC1`, the outcome in test [1], in [2], in test [3] and in test [4] was inactive.
`CC(=O)Oc1ccccc1C(=O)Nc1ncc([N+](=O)[O-])s1`: the Potency in test [7], in test [9] and in [10] was 39.8 µM (active) in each case.
Take `O=c1[nH]c2ccccc2n1CCCN1CCC(n2c(=O)[nH]c3cc(Cl)ccc32)CC1`: the result in test [1], in test [2] and in test [3] was inactive.
Turning to `CC(COc1ccccc1)N(CCCl)Cc1ccccc1` (stereo unspecified), the Potency in [5] is 50.1 µM (active).
As for `NCC(CC(=O)O)c1ccc(Cl)cc1` (stereo unspecified), the outcome in [1] and in test [2] was inactive.
Consider `N[C@@H](Cc1ccc(N(CCCl)CCCl)cc1)C(=O)O`, for which the Potency in test [5] was 39.8 µM (active); in [6] it was 15.8 µM (active); in test [7], 20 µM (active). Also, the Potency entry in [9] and in test [10] was “inactive” each time.
Consider `Clc1cccc(N2CCNCC2)c1`, for which the compound was called inactive in [1] and in [2].
On to `Oc1cccc2cccnc12`, for which the Potency in test [5] was 12.6 µM (active) and 10 µM (active); in test [6] it was 10 µM (active) and 6.31 µM (active); in test [7], 7.94 µM (active); in test [9], 25.1 µM (active).
`Cc1cccc(C)c1NC1=NCCCS1`: the result in test [1], in [2], in test [3] and in test [4] was inactive.
For the compound `O=c1[nH]c2ccccc2n1C1CCN(CCCC(c2ccc(F)cc2)c2ccc(F)cc2)CC1`, the compound was called inactive in test [1] and in test [2].
Consider `CCCN1CCC[C@@H]2Cc3nc(N)ncc3C[C@H]21`, for which the outcome in test [1] and in test [2] was inactive.
In the case of `CN1C[C@H](CNC(=O)OCc2ccccc2)C[C@@H]2c3cccc4c3c(cn4C)C[C@H]21`, the compound was classed as inactive in [1], in test [2] and in [3].
As for `CCCN1CCC[C@@H]2Cc3[nH]ncc3C[C@H]21`, the compound was classed as inactive in test [1], in [2] and in test [3].
For the compound `Oc1ccc(Cl)cc1Cc1ccccc1`, the Potency result in [5], in [6], in [7], in [9] and in test [10] was “inactive” in each case. Besides, the outcome in test [8] was inactive.
`CCOP(=S)(OCC)Oc1cc(C)nc(C(C)C)n1`: the Potency entry in test [5], in [6], in [7], in [9] and in test [10] was “inactive” throughout. Further, in [8], the result was inactive.
Turning to `CCCC(C)(COC(N)=O)COC(=O)NC(C)C` (stereo unspecified), the Potency result in [5], in test [6], in test [7], in test [9] and in test [10] was “inactive” each time. The result in test [8], in test [1] and in test [2] was inactive.
As to `CCn1cc(C(=O)O)c(=O)c2ccc(C)nc21`, the outcome in [1], in test [2] and in test [4] was inactive.
On to `NCC(O)c1ccc(O)cc1` (stereo unspecified), for which the Potency result in test [5], in [6], in test [7], in [9] and in [10] was “inactive” throughout. Also, in test [8], the compound was classed as inactive.
For the compound `c1ccc2c(c1)Nc1ccccc1S2`, the Potency result in test [5], in [6], in test [7], in [9] and in [10] was “inactive” throughout. Moreover, in test [8], the call was inactive.
Regarding `Cc1ncc(CNC(=O)N(CCCl)N=O)c(N)n1`, the compound was classed as inactive in test [1], in [2] and in test [3].
With `OCCOc1ccccc1`, the Potency result in test [5], in [6], in [7], in [9] and in [10] was “inactive” each time. Further, in test [8], the compound was classed as inactive.
Consider `Cc1ccc(S(=O)(=O)N[C@@H](CCCCN)C(=O)CCl)cc1`, for which the result in test [1] and in test [2] was inactive.
For `Nc1ccncc1`, the compound was called inactive in test [1] and in [2].
As for `Clc1ccc(COC(Cn2ccnc2)c2ccc(Cl)cc2Cl)cc1` (stereo unspecified), the Potency entry in [9] was “inactive”. Besides, the Potency in [10] is 50.1 µM (active).
For the compound `CN(Cc1cnc2nc(N)nc(N)c2n1)c1ccc(C(=O)N[C@@H](CCC(=O)O)C(=O)O)cc1`, in test [3], the outcome was inactive.
For the compound `CNCCCN1c2ccccc2CCc2ccccc21`, in [3], the compound was classed as inactive.
Still for that read-out and setting: the entry for `NC12CC3CC(CC(C3)C1)C2` is “inactive”; for `CN1CCC(=C2c3ccccc3C=Cc3ccccc32)CC1` it is “inactive”; for `C[C@](N)(Cc1ccc(O)c(O)c1)C(=O)O` it is “inactive”.
With `Nc1nnc(-c2cccc(Cl)c2Cl)c(N)n1`, the result in test [3] was inactive.
In the case of `CN1CCN(CCCN2c3ccccc3Sc3ccc(Cl)cc32)CC1`, in test [3], the outcome was inactive.
As for `Cc1c(OCC(F)(F)F)ccnc1CS(=O)c1nc2ccccc2[nH]1` (stereo unspecified), the compound was called inactive in test [3].
